The text below walks through data of ChEMBL document CHEMBL3988442, “University of Dundee, Small-Polar-MMV Screening Library” (2021).

Molecules are shown by their SMILES. The whole screen tested about 66,000 compounds, of which about 960 (1.5%) showed an effect of 50% or more. Shown is part of a subset that was picked to be rich in strong results.

In this experiment the test system is Trypanosoma brucei. The experiment is described as follows: Trypanosoma brucei 72 hour study. Type of experiment: functional, organism-based. The arrangement: scale not given: in the data most compounds retested in dose-response had high values.

On to `CN(C)C1COC2(CCN(Cc3ccc4c(c3)OCO4)CC2)C1.O=C(O)C(F)(F)F.O=C(O)C(F)(F)F` (stereo unspecified), for which, where the note is “30.3 µM, […]”, the “Percent Effect” value is 39.28%.

In the case of `c1ccc(-c2cc(CNCCN3CCOCC3)c3nnnn3c2)cc1`, the “Percent Effect” value (30.3 µM, […]) is recorded as -21.36%. Regarding `c1ccc(-c2cc(CNCCCN3CCCCC3)c3nnnn3c2)cc1`, under “30.3 µM, […]”, the “Percent Effect” value is -3.089%. Same read-out and setting: as for `c1ccc(-c2cc(CNCCN3CCCC3)c3nnnn3c2)cc1`, the figure is 99.79%; as for `O=C(N1CCOCC1)N1CCc2ncnc(NC3CCC3)c2CC1.O=C(O)C(F)(F)F`, -46.89%. On to `O=C(Cn1cccn1)Nc1ccc(N2CCCCC2)cc1`, for which, under “30 µM, 30.03 µM”, the “Percent Effect” value is on record as -14.86%. On to `Cc1cccnc1[C@]1(O)CC[C@H]2CN(Cc3cccc(Cl)c3Cl)C[C@H]21.O=C(O)CC(O)(CC(=O)O)C(=O)O`, for which the “Percent Effect” value (30.3 µM, […]) was -4.562%. Regarding `Cc1ccc(SC2CCCC2)c(C(=O)NCCO)c1`, the “Percent Effect” value (30 µM, 30.03 µM) is -19.93%. As for `COCc1ccccc1CNCc1c(C(C)C)nn(C)c1N(C)C`, under “10 µM”, the “Percent Effect” value is given as -17.78%. For `CC(C)c1nn(C)c(N(C)C)c1CNCC(O)c1cccc(F)c1` (stereo unspecified), the “Percent Effect” value (10 µM) is recorded as -45.99%. Consider `Cc1ccc(C(O)CNCc2c(C(C)C)nn(C)c2N(C)C)cc1` (stereo unspecified), for which, under “30 µM, 30.03 µM”, the “Percent Effect” value was determined as 54.73%. As to `COc1ncccc1CNCc1c(C(C)C)nn(C)c1N(C)C`, for the setting “30.3 µM, […]”, the “Percent Effect” value came to 0.2022%. `COc1cccc(CNCc2c(C(C)C)nn(C)c2N(C)C)c1OC`: the “Percent Effect” value (30 µM, 30.03 µM) came out at 101.8%. For `CC(C)c1nn(C)c(N(C)C)c1CNCC(O)c1ccccc1` (stereo unspecified), the “Percent Effect” value by setting is: (30.3 µM, […]) 9.453%; (10 mM, 10 mM as filed; unlikely as a test dose) -25.34%.

On to `Cc1ccc(CN(CCCN2CCOCC2)Cc2[nH]cnc2C)o1.O=C(O)CC(O)(CC(=O)O)C(=O)O`, for which the “Percent Effect” value (30.3 µM, […]) is on record as -12.11%. As for `CN(C)CCNC(=O)C1Cc2nc(-c3ccccc3)sc2N1CC1CC1.O=C(O)C(F)(F)F` (stereo unspecified), the “Percent Effect” value (30.3 µM, […]) stood at 23.06%.

Consider `O=C(C1CCOCC1)N1CCc2onc(COc3cccnc3)c2C1.O=C(O)C(F)(F)F`, for which the “Percent Effect” value (30.3 µM, […]) is -638.1%. On to `COc1cc(CN(C)[C@@H]2COC[C@H]2c2ccc(F)cc2)cc(OC)c1.O=C(O)CC(O)(CC(=O)O)C(=O)O`, for which the “Percent Effect” value (30.3 µM, […]) is -25.55%. As to `Cc1ccc(N2CC[C@H]3O[C@@H](C(=O)N4CCCO4)CC[C@H]32)nn1.O=C(O)C(F)(F)F`, the “Percent Effect” value (30.3 µM, […]) is -45.1%. `COc1ccc(CNC(=O)Nc2cccnc2N2CCCC2)cc1O`: the “Percent Effect” value (30 µM, 30.03 µM) was found to be 51.01%. As to `COc1ccc(CNC(=O)Nc2cccnc2N2CCCC2)cc1`, the “Percent Effect” value (30.3 µM, […]) is on record as -33.31%.

As to `COc1ccc(CNC(=O)Nc2cccnc2N2CCCC2)cc1OC`, the “Percent Effect” value (30.3 µM, […]) was -31.53%. Still for that read-out and setting: as for `CC1CCN(CC(=O)NC2CCN(C(C)c3ccccc3)CC2)CC1.Cl` (stereo unspecified), the figure is 21.99%. `COc1ccc(CN2CCC3(CC2)CCN(c2cnn(C)c2)C3=O)cc1.O=C(O)C(F)(F)F`: the “Percent Effect” value (30 µM, 30.03 µM) came to 29.53%. As to `CN(Cc1n[nH]c2c1CCCC2)c1nc(C2CC2)nc2c1CCNCC2`, the “Percent Effect” value (30 µM, 30.03 µM) is reported as 53.53%. The same measure, in the same setting: as for `CN(C)c1nc2c(c(N(C)Cc3n[nH]c4c3CCCC4)n1)CCNCC2`, the figure is 21.59%.

For `CN(Cc1n[nH]c2c1CCC2)c1nc(C2CCCC2)nc2c1CNC2`, for the setting “30 µM, 30.03 µM”, the “Percent Effect” value is reported as -1.405%. In the case of `O=C(C1CCCN(C2CCOCC2)C1)N1Cc2ccccc2C1` (stereo unspecified), the “Percent Effect” value (30 µM, 30.03 µM) is -36.54%. Consider `O=C(CN1CCSC2(CCCCC2)C1)NCC(F)(F)F`, for which the “Percent Effect” value (30.3 µM, […]) was 27.46%. As to `CC(C)(C)C(O)CN1CCN(CC(=O)NCC(F)(F)F)CC1` (stereo unspecified), under “30 µM, 30.03 µM”, the “Percent Effect” value is on record as -50.05%. Take `O=C(CN1CCC2(CCCCC2)C1)NCC(F)(F)F`: for the setting “30.3 µM, […]”, the “Percent Effect” value is 100.3%.

As for `CCNC(=O)[C@@H]1C[C@H](N)CN1C(=O)c1c[nH]c2ccccc12`, under “30.3 µM, […]”, the “Percent Effect” value is on record as -39.66%.

`Cc1cc2c(cc1Cl)C=CC1(CCN(CC(=O)N3CCCC3)CC1)O2`: the “Percent Effect” value (30.3 µM, […]) was -16.81%. Regarding `CCN(CC)C(=O)CN1CCC2(C=Cc3cc(Cl)c(C)cc3O2)CC1`, the “Percent Effect” value (30.3 µM, […]) amounted to 99.22%. With `Cc1cc2c(cc1Cl)C=CC1(CCN(CC(=O)N3CCOCC3)CC1)O2`, the “Percent Effect” value (30.3 µM, […]) is recorded as -3.407%.

Take `CNC(=O)N1C[C@H]2C[C@H](C(=O)NCc3cccnc3)[C@@H](C1)O2.O=C(O)C(F)(F)F`: for the setting “30 µM, 30.03 µM”, the “Percent Effect” value is 41.37%. As for `Cc1noc(C)c1C(=O)N1CCC(c2[nH]ncc2S(C)(=O)=O)C1` (stereo unspecified), the “Percent Effect” value (30.3 µM, […]) is given as -19.64%. As for `CN(CC1CCOCC1)C(C(=O)O)c1cccc(F)c1F` (stereo unspecified), for the setting “30 µM, 30.03 µM”, the “Percent Effect” value is reported as -18.13%. Take `FC(F)(F)COCCN1CCN(c2ccc3nncn3n2)CC1`: the “Percent Effect” value (30 µM, 30.03 µM) came out at 29.6%. As for `c1ccc(OCCCN2CCN(c3ccc4nncn4n3)CC2)cc1`, the “Percent Effect” value (30 µM, 30.03 µM) was found to be 53.47%.

With `Clc1ccccc1CCN1CCN(c2ccc3nncn3n2)CC1`, the “Percent Effect” value (10 µM) amounted to 55.98%. `c1ccc(CCCN2CCN(c3ccc4nncn4n3)CC2)cc1`: the “Percent Effect” value (10 µM) is -24.8%.

Consider `c1ccc(CCN2CCN(c3ccc4nncn4n3)CC2)nc1`, for which, for the setting “30 µM, 30.03 µM”, the “Percent Effect” value turned out to be 14.18%. Regarding `c1ccc(CCN2CCN(c3ccc4nncn4n3)CC2)cc1`, the “Percent Effect” value (10 µM) is -2.806%. Consider `COCCN1CCC2(CC1)CC(NC(=O)CN(C)C)c1ccccc1O2.O=C(O)C(F)(F)F.O=C(O)C(F)(F)F` (stereo unspecified), for which, under “30.3 µM, […]”, the “Percent Effect” value is given as -3.899%. Regarding `CNC(=O)[C@H]1C[C@@H]2CN(C(=O)c3ccncc3)C[C@@H]2N1S(C)(=O)=O.O=C(O)C(F)(F)F`, under “30.3 µM, […]”, the “Percent Effect” value was -12.29%. As to `Cc1cnc(N2CCc3cc(C(=O)O)c(N(C)C)nc3CC2)nc1.O=C(O)C(F)(F)F`, the “Percent Effect” value (30.3 µM, […]) was -16.6%. Take `O=C(NCC1CCN(CCc2ccccc2)C1)c1cc(Cl)c[nH]1` (stereo unspecified): the “Percent Effect” value (30 µM, 30.03 µM) is on record as -9.095%. For `COC(=O)c1ccc(N2CCN(C(=O)c3ccco3)C(C)C2)cc1` (stereo unspecified), where the note is “30.3 µM, […]”, the “Percent Effect” value came to 90.39%.

For `COC(=O)c1ccc(N2CCN(C(=O)C3CCC3)C(C)C2)cc1` (stereo unspecified), the “Percent Effect” value (30 µM, 30.03 µM) is given as 50.56%.
